# Measured values published in PubChem BioAssay AID720518 (National Center for Advancing Translational Sciences (NCATS), 2013).
# Inconclusive results are not listed. Entries that show only a call come without a potency. Active and inactive are the calls of the source. Calls follow the shape of the full dose curve.
# Experiment: qHTS for Inhibitors of Cell Surface uPA Generation: Wild-type Protective Antigen (WT-PrAg) Counterscreen for Cherry-picked Compounds
# Potency is read from the fitted curve at half-maximal effect.
row,SMILES,Potency
1,CCOC(=O)Cc1csc(NC(=O)Nc2cccc(OC)c2)n1,inactive
2,COc1ccccc1NC(=O)COc1ccc(C(=O)NCc2ccccc2)cc1OC,inactive
3,O=C(COc1ccccc1F)NCC(c1ccc(F)cc1)N1CCOCC1 (centres undefined),inactive
4,O=C(NCCc1ccccc1)C1CCC(=O)N(Cc2cccc(C(F)(F)F)c2)C1 (centres undefined),inactive
5,CCN(CC)S(=O)(=O)c1ccc(C(=O)Nc2cccc(C)c2)cc1,inactive
6,CCOC(=O)c1c(NC(=O)CC2SC(N)=NC2=O)sc2c1CCC(C)C2 (centres undefined),inactive
7,Cc1cccc(NC(=O)C2CCCN(S(=O)(=O)c3cccc4cccnc34)C2)c1 (centres undefined),inactive
8,COc1ccc(C2=NOC(CNC(N)=S)C2)cc1 (centres undefined),inactive
9,COc1cc2oc(=O)ccc2cc1[C@H](O)[C@@H](O)C(C)(C)O,inactive
10,CCOC(=O)C1CCCN(CC(=O)Nc2ccc(C(=O)Nc3ccccc3OC)cc2)C1 (centres undefined),inactive
11,Cc1cc(C)c(NC(=O)Cn2nnc(C(=O)NCc3ccc4c(c3)OCO4)c2N)c(C)c1,inactive
12,O=C(/C=C/c1ccc(O)c(O)c1)O[C@@H]1C[C@](O)(C(=O)O)C[C@@H](O)[C@H]1O,inactive
13,O=C(CCCOc1ccc(Cl)cc1Cl)NCc1ccncc1,inactive
14,CCOc1cc(N2CCOCC2)c(OCC)cc1NC(=O)c1[nH]c(C)c(C(C)=O)c1C,inactive
15,COc1ccccc1NS(=O)(=O)c1cc(NC(=O)CCc2nc3ccccc3c(=O)[nH]2)ccc1C,inactive
16,CCO[C@H]1OC(C(=O)N2CCCCCCC2)=C[C@@H](c2ccc(C(F)(F)F)cc2)[C@@H]1CCCO,inactive
17,C=C(C(=O)O)C1CCC2(C)CCCC(C)(O)C2C1 (centres undefined),inactive
18,Oc1ccc(/C=N/Nc2cccc(Cl)n2)c(O)c1,inactive
19,COc1cc(OC)cc(C(=O)NC(C(=O)Nc2ccc3c(c2)CCC3)C(C)C)c1 (centres undefined),inactive
20,Cc1cc(C)c(S(=O)(=O)N2CCCOC2CNC(=O)C(=O)NCc2cccs2)c(C)c1 (centres undefined),inactive
21,COc1ccc([C@H]2[C@H](C(=O)OC(C)(C)C)N3N=Cc4ccccc4C3C23C(=O)c2ccccc2C3=O)cc1OC (some centres undefined),inactive
22,Cc1ccc(S(=O)(=O)N2CCN(C(=O)c3n[nH]c(=O)c4ccccc34)CC2)cc1,inactive
23,COc1ccc(C(=O)NCCOC(C)C)cc1OC1CCN(C(C)=O)CC1,inactive
24,O=C(COC(=O)/C=C/c1cccc(F)c1)Nc1ccccc1,inactive
25,CCOCCCn1c(SCC(=O)Nc2oc(C)c3c(C)n[nH]c(=O)c23)nc2ccccc2c1=O,inactive
26,COc1ccc(-c2nn(CCC#N)cc2C(=O)Nc2cccc([N+](=O)[O-])c2)cc1OC,inactive

row,SMILES,Potency
1,CCOc1ncccc1C(=O)NCc1ccccc1Cl,inactive
2,Cc1ccc2cccc(OCCCOc3ccccc3CO)c2n1,inactive
3,COc1cccc(C(=O)NCc2ccc3[nH]c(C)cc3c2)c1,inactive
4,O=C(O)CNS(=O)(=O)c1ccc2c(c1)Cc1cc(S(=O)(=O)NCC(=O)O)ccc1-2,inactive
5,Cc1ccc(N2C(=O)CC(N3CCN/C3=C3\CC/C(=C\c4ccccc4)C3=O)C2=O)cc1 (centres undefined),inactive
6,CCOC(=O)CN1C(=O)N[C@@H](c2ccco2)C(C(=O)OC)=C1C,inactive
7,Cc1ccnc(N2CCN(C(=O)CSc3nc4ccccc4nc3N3CCC(C)CC3)CC2)c1,inactive
8,C=CCc1cc(S(=O)(=O)c2ccc(O)c(CC=C)c2)ccc1O,inactive
9,CCCCOc1ccc(S(=O)(=O)N2CCCCC2)cc1,inactive
10,COCCCN1CC23C=CC(O2)C(C(=O)O)C3C1=O (centres undefined),inactive
11,CCOc1ccc(CCNC(=O)Cc2ccc(NC3=NC4CS(=O)(=O)CC4S3)cc2)cc1OCC (centres undefined),inactive
12,CN(CC(=O)N(C)CC(=O)Nc1c(Cl)cccc1Cl)Cc1ccccc1F,inactive
13,Cc1cc(N2C(=O)C(O)=C(C(=O)c3ccco3)C2c2ccc(Cl)cc2)no1 (centres undefined),inactive
14,C[C@H](O)[C@@H]1C(=O)N2CCc3ccc(-c4cccc(F)c4)cc3[C@@H]2C[C@@H]1N(C)C(=O)C(C)(C)C,inactive
15,CC(C)(C)C(=O)NCCc1nc2ccccc2n1CC(=O)c1ccc(Cl)cc1,inactive
16,COc1cccc(NC(=O)CSc2nc3ncc(Br)cc3[nH]2)c1,inactive
17,COc1cccc(C2CC(c3ccc(C)cc3)n3ncnc3N2)c1 (centres undefined),inactive
18,CCCCn1c(-c2cccnc2)nc2cc3[nH]c(=O)c(C(C)C)nc3cc21,inactive
19,Cc1ccc(S(=O)(=O)NNC(=O)c2ccc(F)cc2)cc1,inactive
20,CC(C)NC(=O)CN1CCC(c2nc3ccccc3[nH]2)CC1,inactive
21,Cc1cc(C)n(CCCNC(=O)c2ccc(C)o2)n1,inactive
22,O=C(Nc1cccc(NC(=O)c2ccc(F)cc2)c1)c1ccc(F)cc1,inactive
23,O=C(Nn1cnnc1)c1ccc(Cl)c(Cl)c1,inactive
24,Cn1nc(C(C)(C)C)c([N+](=O)[O-])c1C(=O)N1CCOCC1,inactive
25,CC(=O)[C@@]1(O)[C@H](C)CC2C3CC=C4CC(OP(=O)(O)O)CC[C@]4(C)C3CC[C@@]21C (some centres undefined),inactive
26,Cc1cc(C)n2c(SCC#N)nnc2n1,inactive

row,SMILES,Potency
1,CN(C)CCNC(=O)Nc1ccc([N+](=O)[O-])cc1,inactive
2,CC1CC(=O)Nc2ccccc2N1C(=O)Cn1cnc2ccc(Br)cc2c1=O (centres undefined),inactive
3,Cc1ccc(OCc2cc(C(=O)N(C)Cc3cc(C4CC4)n[nH]3)no2)cc1C,inactive
4,CN(CCO)c1ccc(C(C(=O)c2ccccc2)c2ccc(N(C)CCO)cc2)cc1,inactive
5,CSc1ccccc1OCc1cc(C(=O)NCCCn2nc(C)cc2C)no1,inactive
6,CCOc1ccc(OCC)c(NC(=O)c2ccc(CNc3c(N4CCCC4)c(=O)c3=O)cc2)c1,inactive
7,CCOCCOc1cc(NCc2ccccc2)c2ncn(C(C)C)c2c1,inactive
8,Cc1oc2c(Cl)c(Cl)c(O)c(CN(C)C)c2c1C(=O)c1ccc(Cl)cc1,inactive
9,Cc1cccc(N2C(=O)c3cccc(Oc4ccc(Cl)cc4)c3C2=O)c1,inactive
10,COc1ccc(/C=N/NC(=O)COc2ccc3ccccc3c2)c(C(=O)O)c1OC,inactive
11,O=C(NCCCn1cccn1)C1CCC(=O)N(Cc2ccccc2F)C1 (centres undefined),inactive
12,FC(F)(F)Oc1ccc(NC2=NCCCS2)cc1,inactive
13,COc1ccc(C(C)=O)cc1CSC(=N)N,inactive
14,COc1cc(CN2CCNC(=O)C2CC(=O)NCCCC2CCCC2)cc(OC)c1 (centres undefined),inactive
15,Cc1ccc(NC(=O)CCCn2c(=S)[nH]c3ccsc3c2=O)cc1C,inactive
16,COc1ccc(-c2cc3nc(C)cc(-c4ccc(OC)cc4)n3n2)cc1,inactive
17,CCOc1ccc(C2(C)CC(=O)N(C)C2=O)cc1 (centres undefined),inactive
18,N#CCCN(C(=O)COC(=O)c1ccc2c(c1)NC(=O)CS2)c1ccc2c(c1)OCCO2,inactive
19,O=S(=O)(c1ccc2nc(N3CCN(c4ccccc4)CC3)ccc2c1)N1CCCCC1,inactive
20,Cn1c(=O)c2c(ncn2CCO)n(C)c1=O,inactive
21,Cc1ccc(-c2nc(CS(=O)(=O)CC(=O)NCc3cccc(F)c3)c(C)o2)cc1,inactive
22,CCc1nc(SCC(N)=O)c2c(=O)n(C)c(=O)n(C)c2n1,inactive
23,COc1ccccc1N1CCN(Cc2ccc(SC)cc2)CC1,inactive
24,Cc1cc(=O)n2nc(N3CCCC(C(=O)NCc4ccc(Cl)cc4)C3)sc2n1 (centres undefined),inactive
25,O=C(NCCc1cn2ccsc2n1)c1cccs1,inactive
26,Cc1ccc(Cl)c(N/C=C/C(=O)c2ccccc2)c1,inactive

row,SMILES,Potency
1,O=C(CCS(=O)(=O)c1ccc2c(c1)NC(=O)CS2)NCc1cccs1,inactive
2,CCCS(=O)(=O)c1ccc(COC(=O)Cc2ccc([N+](=O)[O-])cc2)cc1,inactive
3,C=CC[n+]1c(/C=C/c2ccc(OC(C)=O)c(OC)c2)ccc2ccccc21,inactive
4,CC(=O)Nc1ccc(OS(=O)(=O)c2c(C)cc(C)cc2C)cc1,inactive
5,Cc1cccc(Nc2ccc(NCc3ccccc3)nn2)c1,inactive
6,CC1CC(C)CN(CCCNC(=O)CN2C(=O)CSc3ccc(S(=O)(=O)N4CCOCC4)cc32)C1 (centres undefined),inactive
7,COc1ccc(C(=O)N2CCN(c3ccc(C(C)=O)cc3)CC2)cc1S(=O)(=O)N1CCCC1,inactive
8,CCOc1ccc(NS(=O)(=O)c2coc(C(N)=O)c2)cc1,inactive
9,O=c1[nH]c(=O)n(-c2ccc(Cl)cc2)c(O)c1C=Nc1ccc(S(=O)(=O)Nc2nccs2)cc1,inactive
10,COc1ccccc1CCNC(=O)C(=O)NCC1OCCN1S(=O)(=O)c1ccc(OC)c(OC)c1 (centres undefined),inactive
11,CCN(C(=O)c1c(C)noc1C)c1c(N)n(Cc2ccccc2)c(=O)[nH]c1=O,inactive
12,CCC1Nc2ncnc(N3CCCCC3)c2N(Cc2ccc(Cl)cc2)C1=O (centres undefined),inactive
13,Cc1cccc(N2CCN(Cc3ccc(Br)o3)CC2)c1C,inactive
14,CCN(CC)CC(=O)Nc1sc2c(c1C(=O)c1ccccc1OC)CCC2,9.27 µM (active)
15,CC1CC(C)(C)Nc2ccc(N=O)cc21 (centres undefined),inactive
16,Cc1ccc(C)c(-c2ccc(=O)n(Cc3c(F)cccc3Cl)n2)c1,inactive
17,CCCCn1c(=NC(=O)c2ccco2)c(C(=O)OCC)cc2c(=O)n3cccc(C)c3nc21,inactive
18,CC(C)CN(C(=O)CN1CCC(C)CC1)c1c(N)n(CC(C)C)c(=O)[nH]c1=O,inactive
19,COc1ccc([C@H]2CC(=O)C=C(c3ccc(CNC(=O)OC(C)(C)C)cc3)C2)cc1,inactive
20,Cc1cccn2c(CNCC(C)Oc3cccnc3)c(C(=O)N3CCOCC3)nc12 (centres undefined),inactive
21,CCCc1nn2c(=O)cc(CSCC(=O)Nc3ccccc3)nc2s1,inactive
22,O=c1[nH]c2ccccc2cc1CN(CC1CCCO1)S(=O)(=O)c1ccccc1 (centres undefined),inactive
23,COCCn1nnnc1C(C(C)C)N1CCCC(C)C1 (centres undefined),inactive
24,O=C(NC1CCCCC1)C(c1ccco1)N(C(=O)c1csnn1)c1cccc(Cl)c1 (centres undefined),inactive
25,CC1CCCCN1C(=O)CSc1nc2ncccc2[nH]1 (centres undefined),inactive
26,CCc1nnc(NC(=O)CSc2nnnn2-c2cccc(C(C)=O)c2)s1,inactive
